This is one part of a sample in which hits are shown more often than they occur.
IL1B secr inh = qHTS for Inhibitors of Inflammasome Signaling: IL-1-beta AlphaLISA Primary Screen | 360,000 tested, 4.7% active | AID 743279, 2014 | THP-1 LPS/ATP IL-1B secretion, AlphaLISA, 16 h; active compounds read low | activity change, % at 57.5 µM; in the data active = activity change below about -50%; inconclusive = mostly about -30% to -49%
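THP-1 cells pretreated 1 hr with compounds (up to 57.5 uM final), then stimulated with LPS (250 ng/mL final) plus ATP (1.25 mM final); secreted IL-1B measured by AlphaLISA after 16 hr, decreased signal indicating inhibition.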
HT1080NT lethal = qHTS for induction of synthetic lethality in tumor cells producing 2HG: qHTS for the HT-1080-NT fibrosarcoma cell line; HT-1080-NT fibrosarcoma viability, CellTiter-Glo ATP luminescence, 48 h; Potency, µM (highest dose often 46.1 µM), without a hit: at the highest dose activity, negative = less viability, hits mostly cytotoxic; 360,000 tested, 1.6% active;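 also: NT is the 2HG producing partner of a matched IDH1 knockdown line; potency is read from the fitted curve at half-maximal effect; 0% = DMSO-treated cells and -100% = media-only wells without cells; nearly all actives have a fitted effect of over 55% in size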
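Read-out is CellTiter-Glo luminescence after 10 minutes at room temperature, following 48 hours' compound treatment of HT-1080-NT cells (750 cells/well, RPMI, 5% FBS, 37 degrees C).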
HT1080 IDH1KD tx = qHTS for induction of synthetic lethality in tumor cells producing 2HG: qHTS for the HT-1080-IDH1KD cell line; HT-1080 IDH1 knockdown viability, ATP luminescence, 48 h; Potency, µM (highest dose often 46.1 µM), for the others: top-dose activity, negative = toxicity, actives largely listed as cytotoxic; 360,000 tested, 2% active;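 also: potency is read from the fitted curve at half-maximal effect; 0% = DMSO wells and -100% = cell-free medium wells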
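IDH1KD HT-1080 cells, 750/well, RPMI + 5% FBS; compound pinned after 2 h settling; 48 h, 37 °C; CellTiter-Glo luminescence; % activity normalised to DMSO and no-cell wells; curves fitted, classed by r2 and efficacy.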
ALOX12 inh = Primary qHTS assay for inhibitors of human arachidonate 12S-lipoxygenase (ALOX12): Round 2 | purified 12hLO, xylenol orange hydroperoxide absorbance | Polyunsaturated fatty acid lipoxygenase ALOX12 (Homo sapiens), P18054 | Potency, µM (titrated, usually from 108 µM), for the others: at the top dose activity change, negative = inhibition, actives largely listed as inhibitors | 580,000 tested, 1.1% active; also: potency is read from the fitted curve at half-maximal effect
Target sequence (P18054 whole entry, looked up): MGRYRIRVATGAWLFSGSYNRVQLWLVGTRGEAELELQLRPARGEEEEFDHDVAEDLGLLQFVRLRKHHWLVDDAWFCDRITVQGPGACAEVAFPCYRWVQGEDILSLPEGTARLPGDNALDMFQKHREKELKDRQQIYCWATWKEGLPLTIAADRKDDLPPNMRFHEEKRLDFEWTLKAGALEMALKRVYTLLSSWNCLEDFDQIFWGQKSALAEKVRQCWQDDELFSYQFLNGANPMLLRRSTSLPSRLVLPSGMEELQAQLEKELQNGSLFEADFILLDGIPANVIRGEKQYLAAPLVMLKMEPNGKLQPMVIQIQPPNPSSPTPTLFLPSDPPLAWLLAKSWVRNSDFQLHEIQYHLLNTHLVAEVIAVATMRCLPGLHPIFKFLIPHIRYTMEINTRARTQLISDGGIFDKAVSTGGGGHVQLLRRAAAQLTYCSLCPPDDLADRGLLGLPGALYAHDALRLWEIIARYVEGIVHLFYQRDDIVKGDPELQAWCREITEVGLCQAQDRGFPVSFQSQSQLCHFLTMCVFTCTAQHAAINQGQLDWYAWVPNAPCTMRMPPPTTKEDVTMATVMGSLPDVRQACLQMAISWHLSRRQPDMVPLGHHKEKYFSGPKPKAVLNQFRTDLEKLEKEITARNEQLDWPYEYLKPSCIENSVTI
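Purified human 12hLO at 150 nM in 25 mM Hepes, 0.01% Triton X-100, pH 7.0, preincubated 15 min at room temperature with compound. Reaction started with 40 uM arachidonic acid, 30 min at room temperature. Hydroperoxide measured by Fe-xylenol orange, 573/405 nm absorbance ratio.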
DT40 TDP1 CPT = qHTS for Inhibitors of human tyrosyl-DNA phosphodiesterase 1 (TDP1): qHTS in cells in presence of CPT. 420,000 tested, 12% active. Potency, µM (highest dose often 46.2 µM), for inactives: at the highest dose activity change, negative = growth inhibition, hits mostly inhibitors. chicken DT40 Tdp1-/-;hTDP1 cells + 20 nM CPT, ATP luminescence, 48 h. AID 686979, 2013; also: potency is read from the fitted curve at half-maximal effect; nearly all actives have a fitted effect of over 55% in size
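Chicken DT40 Tdp1-/- cells complemented with human TDP1, 400 cells/well, exposed to compounds plus 20 nM camptothecin for at least 48 h at 37 C; viability read as ATP content by CellTiter-Glo luminescence.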
TDP1 cell noCPT = qHTS for Inhibitors of human tyrosyl-DNA phosphodiesterase 1 (TDP1): qHTS in cells in absence of CPT | Potency, µM (doses to about 46.2 µM), for inactives: top-dose activity change, negative = growth inhibition, hits mostly inhibitors | 420,000 tested, 15% active | DT40 Tdp1-/- hTDP1 cells, no CPT, ATP luminescence, 48 h | AID 686978, 2013; also: potency is read from the fitted curve at half-maximal effect; nearly all actives have a fitted effect of over 55% in size
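Growth of hTDP1-complemented DT40 Tdp1-knockout cells is measured by ATP luminescence after at least 48 hr compound exposure at 37 °C, with DMSO substituting for the 20 nM CPT used in the parallel screen.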
Active calls of the source: *; i = inactive; ? = inconclusive; . = no result given; [ ] = another dose, or the depositor's remark. Unless noted, calls follow the shape of the dose curve; as a rule, active = well fitted curve in the direction sought with a large enough effect; inconclusive = small, poorly fitted or top-dose-only effect, or another doubt; inactive = no such curve, though single readings can be large; an effect the other way counts as inactive or inconclusive. Unless noted, % is scaled to controls: 0 for no effect and ±100 for the full control effect.

SMILES | IL1B secr inh | HT1080NT lethal | HT1080 IDH1KD tx | ALOX12 inh | DT40 TDP1 CPT | TDP1 cell noCPT
CCCN(CC(=O)Nc1ccc(Cl)cc1Cl)C(=O)/C=C/c1cccc([N+](=O)[O-])c1 | ? | -3% | -5% | -16% | ? | 29µM*
C=CC[C@H](CC(=O)N(CCO)Cc1ccccc1)C(=O)N[C@H](COC(=O)[C@@H](CC=C)Cc1ccc(F)cc1)Cc1c[nH]c2ccccc12 | -56* | ? | 21µM* | -29% | ? | ?
CC(O)(c1ccccc1)c1nc(-c2cccc(C(=O)O)c2)cs1 (stereo unspecified) | 29 | 20% | ? | -5% | -21% | -11%
COCCn1c(C)cc(C(=O)CSc2nc3ccc(Cl)cc3[nH]2)c1C | . | . | . | -25% | . | .
COc1ccc(-n2c(=O)c(CCC(=O)N(C)Cc3ccccc3C)nc3ccccc32)cc1 | 0 | -2% | 2% | ? | ? | ?
Cc1ccc(NC(=O)C2CCN(S(=O)(=O)c3cccs3)CC2)cc1 | -26 | -7% | -19% | 0% | ? | ?
Cc1ccc(-c2cc(C(=O)N/N=C/C=C/c3ccccc3)n[nH]2)s1 | -7 | ? | -25% | -2% | 16µM* | ?
O=C(NC1CCCC1)C(c1ccco1)N(C(=O)c1ccco1)c1ccccc1 (stereo unspecified) | -6 | -2% | -11% | -13% | 2% | 15µM*
CCN(CC)S(=O)(=O)c1ccc(N(C)C)c(NC(=O)CSCc2c(C)noc2C)c1 | i | -6% | 7% | -1% | ? | ?
COc1ccc(N2CCN(C(=O)CCNS(=O)(=O)c3ccc(Br)s3)CC2)cc1 | -3 | -3% | -2%[9.24 µM] | 0% | 13µM* | ?
CN(C(=O)c1ccc(F)cc1)C1CCc2ccccc21 (stereo unspecified) | . | . | . | 110%[176 µM] | . | .
O=C(c1ccccc1F)N1CCn2c(nnc2-c2ccncc2)C1 | . | . | . | 4%[6.33 µM] | . | .
COc1cc(/C=C2/C(=O)NN(c3ccc(Cl)c(Cl)c3)C2=O)cc([N+](=O)[O-])c1O | -14 | 4% | -5% | 35µM* | -8% | 11%
CCOc1cccc(/C=C/c2ccc3cccc(O)c3n2)c1O | -97* | -24% | ? | ? | 15µM* | 21µM*
COc1ccc(C(C(=O)NC2CCCC2)N(C(=O)c2ccoc2C)c2ccc(C)c(C)c2)cc1 (stereo unspecified) | ? | -19% | ? | -4% | ? | 13µM*
N=C1/C(=C\c2ccc(Br)o2)C(=O)N=C2SC(CC(=O)N3CCCCC3)=NN12 | -10 | 5% | 2% | -5% | 6.5µM* | 7.3µM*
C[n+]1cccc2ccc3c(c21)OC(N)=C(C#N)C3c1ccccc1 (stereo unspecified) | . | ? | ? | 2% | 25% | ?
CCN1C(=NCc2ccco2)N[C@@H](c2cccc(C(F)(F)F)c2)C(C(=O)OC)=C1C | 0 | -3% | -12% | -71% | 16µM* | ?
O=C1Nc2ccccc2CC12CN(CC1CCOCC1)C2 | . | . | . | 13%[12.5 µM] | . | .
CCOC(=O)c1sc(NC(=O)Nc2ccc(Cl)cc2)nc1C | -28 | -7% | -1% | 1% | ? | 23µM*
O=C(Nc1ccc(C(=O)N2CCN(c3ccncc3)CC2)cc1)c1ccc(Br)o1 | -24 | 17% | 11% | -11% | -18% | ?

Screens deposited in PubChem BioAssay by National Center for Advancing Translational Sciences (NCATS).
